Results from the supplement of paper PMC8728848.
This excerpt belongs to a sample that is enriched for the strongest signals.

Experiments:
Assay in all cases: glycan array binding signal (z-score within array); higher = stronger binding
Conditions in all cases: glycan notation: IUPAC condensed, linker removed
[1] = target: Fuc(a1-2)Gal(b1-3)GalNAc(a1-3)[Fuc(a1-2)]Gal(b1-4)GlcNAc
Outline: (§1)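 Glycan array binding is given as a within-array Z-score, which can be read as non-binding when negative. The arrays, 3228 of them, came from the Consortium for Functional Glycomics database and were retained only where the protein sequence was available. Z-scores were averaged across arrays of the same protein sequence at different concentrations or buffers and across linkers.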

[2] = target: Fuc(a1-2)Gal(b1-4)Fuc(a1-3)]GlcNAc(b1-2)Man(a1-3)[Fuc(a1-2)Gal(b1-4)[Fuc(a1-3)]GlcNAc(b1-2)Man(a1-6)]Man(b1-4)GlcNAc(b1-4)GlcNAc
Outline: as §1

[3] = target: Fuc(a1-2)Gal6S(b1-4)Glc6S
Outline: as §1

[4] = target: Fuc(a1-2)[GalNAc(a1-4)]Gal(b1-4)GlcNAc
Outline: as §1

[5] = target: Fuc(a1-3)[Gal(b1-4)]Glc6S
Outline: as §1

[6] = target: Fuc(a1-3)[Gal(b1-4)]GlcNAc(b1-2)Man(a1-3)[Fuc(a1-3)[Gal(b1-4)]GlcNAc(b1-2)Man(a1-6)]Man(b1-4)GlcNAc(b1-4)GlcNAc
Outline: as §1

[7] = target: Fuc(a1-3)[Gal(b1-4)]GlcNAc(b1-3)Gal(b1-4)[Fuc(a1-3)]GlcNAc(b1-3)Gal(b1-4)[Fuc(a1-3)]GlcNAc
Outline: as §1

[8] = target: Fuc(a1-3)[Gal(b1-4)]GlcNAc(b1-4)Gal(b1-4)[Fuc(a1-3)]GlcNAc
Outline: as §1

Fuc(a1-4)GlcNAc = target: Fuc(a1-4)GlcNAc
Outline: as §1

Fuc(b1-3)GlcNAc = target: Fuc(b1-3)GlcNAc
Outline: as §1

Gal(a1-3)Gal = target: Gal(a1-3)Gal
Outline: as §1

[9] = target: Gal(a1-3)Gal(b1-4)GlcNAc(b1-2)Man(a1-3)[Gal(a1-3)Gal(b1-4)GlcNAc(b1-2)Man(a1-6)]Man(b1-4)GlcNAc(b1-4)GlcNAc
Outline: as §1

[10] = target: Gal(a1-3)Gal(b1-4)[Fuc(a1-3)]GlcNAc
Outline: as §1

[11] = target: Gal(a1-3)Gal(b1-4)[Fuc(a1-3)]GlcNAc(b1-2)Man(a1-3)[Gal(a1-3)Gal(b1-4)[Fuc(a1-3)]GlcNAc(b1-2)Man(a1-6)]Man(b1-4)GlcNAc(b1-4)GlcNAc
Outline: as §1

[12] = target: Gal(a1-4)Gal(b1-3)GlcNAc(b1-2)Man(a1-3)[Gal(a1-4)Gal(b1-3)GlcNAc(b1-2)Man(a1-6)]Man(b1-4)GlcNAc(b1-4)GlcNAc
Outline: as §1

Gal(a1-4)Gal(b1-4)GlcNAc = target: Gal(a1-4)Gal(b1-4)GlcNAc
Outline: as §1

[13] = target: Gal(a1-4)Gal(b1-4)GlcNAc(b1-2)Man(a1-3)[Gal(a1-4)Gal(b1-4)GlcNAc(b1-2)Man(a1-6)]Man(b1-4)GlcNAc(b1-4)GlcNAc
Outline: as §1

Gal(a1-4)GlcNAc = target: Gal(a1-4)GlcNAc
Outline: as §1

Gal(b1-3)GlcNAc(b1-2)Man = target: Gal(b1-3)GlcNAc(b1-2)Man
Outline: as §1

[14] = target: Gal(b1-3)GlcNAc(b1-3)Gal(b1-4)Glc
Outline: as §1

[15] = target: Gal(b1-3)GlcNAc(b1-3)Gal(b1-4)GlcNAc
Outline: as §1

[16] = target: Gal(b1-3)GlcNAc(b1-3)GalNAc
Outline: as §1

[17] = target: Gal(b1-3)[GlcNAc(b1-6)]GalNAc
Outline: as §1

[18] = target: Gal(b1-4)GlcNAc(b1-3)[Gal(b1-4)GlcNAc(b1-6)]GalNAc
Outline: as §1

Gal(b1-4)GlcNAc6P = target: Gal(b1-4)GlcNAc6P
Outline: as §1

GalNAc(a1-3)Gal = target: GalNAc(a1-3)Gal
Outline: as §1

GalNAc(a1-3)GalNAc = target: GalNAc(a1-3)GalNAc
Outline: as §1

[19] = target: GalNAc(a1-3)GalNAc(a1-3)Gal(a1-4)Gal(b1-4)GlcNAc
Outline: as §1

[20] = target: GalNAc(b1-3)Gal(a1-6)Gal(b1-4)Glc
Outline: as §1

GalNAc(b1-3)GalNAc = target: GalNAc(b1-3)GalNAc
Outline: as §1

[21] = target: GalNAc(b1-4)GlcNAc(b1-2)Man
Outline: as §1

[22] = target: GlcNAc(a1-3)Gal(b1-4)GlcNAc
Outline: as §1

[23] = target: GlcNAc(b1-2)[GlcNAc(b1-6)]Man(a1-6)[GlcNAc(b1-2)Man(a1-3)]Man(b1-4)GlcNAc(b1-4)GlcNAc
Outline: as §1

[24] = target: GlcNAc(b1-3)Gal(b1-4)GlcNAc(b1-3)Gal(b1-4)GlcNAc(b1-2)[GlcNAc(b1-3)Gal(b1-4)GlcNAc(b1-3)Gal(b1-4)GlcNAc(b1-6)]Man(a1-6)[GlcNAc(b1-3)Gal(b1-4)GlcNAc(b1-3)Gal(b1-4)GlcNAc(b1-2)Man(a1-3)]Man(b1-4)GlcNAc(b1-4)[Fuc(a1-6)]GlcNAc
Outline: as §1

[25] = target: GlcNAc(b1-3)Gal(b1-4)GlcNAc(b1-6)[GlcNAc(b1-3)]Gal(b1-4)GlcNAc
Outline: as §1

GlcNAc(b1-3)Man = target: GlcNAc(b1-3)Man
Outline: as §1

Kdn(a2-3)Gal(b1-3)GalNAc = target: Kdn(a2-3)Gal(b1-3)GalNAc
Outline: as §1

[26] = target: Man(a1-2)Man(a1-3)[Man(a1-2)Man(a1-6)]Man(a1-6)[Man(a1-2)Man(a1-2)Man(a1-3)]Man(b1-4)GlcNAc(b1-4)GlcNAc
Outline: as §1

[27] = target: Man(a1-2)Man(a1-6)[Man(a1-3)]Man(a1-6)[Man(a1-2)Man(a1-2)Man(a1-3)]Man(b1-4)GlcNAc(b1-4)GlcNAc
Outline: as §1

[28] = target: Man(a1-3)[Man(a1-6)]Man(b1-4)GlcNAc(b1-4)[Fuc(a1-6)]GlcNAc
Outline: as §1

[29] = target: Neu5Ac(a2-3)Gal(b1-3)GlcNAc(b1-3)Gal(b1-3)GlcNAc
Outline: as §1

[30] = target: Neu5Ac(a2-3)Gal(b1-4)GlcNAc(b1-2)Man(a1-3)[Neu5Ac(a2-3)Gal(b1-4)GlcNAc(b1-2)Man(a1-6)]Man(b1-4)GlcNAc(b1-4)[Fuc(a1-6)]GlcNAc
Outline: as §1

[31] = target: Neu5Ac(a2-3)Gal(b1-4)GlcNAc(b1-2)Man(a1-3)[Neu5Ac(a2-6)Gal(b1-4)GlcNAc(b1-2)Man(a1-6)]Man(b1-4)GlcNAc(b1-4)GlcNAc
Outline: as §1

[32] = target: Neu5Ac(a2-3)Gal(b1-4)GlcNAc(b1-3)Gal(b1-4)GlcNAc(b1-3)Gal(b1-4)GlcNAc
Outline: as §1

[33] = target: Neu5Ac(a2-3)Gal(b1-4)GlcNAc(b1-3)Gal(b1-4)GlcNAc(b1-3)Gal(b1-4)GlcNAc(b1-2)Man(a1-3)[Neu5Ac(a2-3)Gal(b1-4)GlcNAc(b1-3)Gal(b1-4)GlcNAc(b1-3)Gal(b1-4)GlcNAc(b1-2)Man(a1-6)]GalNAc
Outline: as §1

[34] = target: Neu5Ac(a2-3)Gal(b1-4)[Fuc(a1-3)]GlcNAc(b1-2)Man
Outline: as §1

[35] = target: Neu5Ac(a2-6)Gal(b1-4)GlcNAc(b1-2)Man(a1-6)[Gal(b1-4)GlcNAc(b1-2)Man(a1-3)]Man(b1-4)GlcNAc(b1-4)GlcNAc
Outline: as §1

[36] = target: Neu5Ac(a2-6)Gal(b1-4)GlcNAc(b1-3)Gal(b1-4)GlcNAc(b1-6)[Gal(b1-3)]GalNAc
Outline: as §1

[37] = target: Neu5Ac(a2-6)Gal(b1-4)GlcNAc(b1-3)GalNAc
Outline: as §1

[38] = target: Neu5Ac(a2-6)GalNAc(b1-4)GlcNAc6S
Outline: as §1

[39] = target: Neu5Gc(a2-3)Gal(b1-3)GlcNAc
Outline: as §1

[40] = target: Neu5Gc(a2-3)Gal(b1-4)[Fuc(a1-3)]GlcNAc
Outline: as §1

[41] = target: Neu5Gc(b2-6)Gal(b1-4)GlcNAc
Outline: as §1

B1: GSL-I (Griffonia simplicifolia) (protein)
chain: FNLPNFWSDVKDNIIFQGDANTTAGTLQLCKTNQYGNPLQYRAGRALYSDPVQLWDNKTGSVASFYTEFTFFLKITGDGPADGLAFFLAPPDSDVKDAGAYLGLFNKSTATQPSKNQVVAVEFDTWKNTDFPEPSYRHIGINVNSIVSVATKRWEDSDIFSGKIATARISYDGSAKILTVVLSYPDGADYILSHSVDLSKNLPNPIRVGISASTGANQFLTVYVLSWRFSSALQSTSVNAAMGPEIIRTVV
[1]
  glycan array binding signal (z-score): -0.242
[2]
  glycan array binding signal (z-score): 0.367
[3]
  glycan array binding signal (z-score): -0.216
[4]
  glycan array binding signal (z-score): 7.04
[5]
  glycan array binding signal (z-score): -0.16
[6]
  glycan array binding signal (z-score): -0.232
[7]
  glycan array binding signal (z-score): -0.188
[8]
  glycan array binding signal (z-score): -0.311
Fuc(a1-4)GlcNAc
  glycan array binding signal (z-score): -0.215
Fuc(b1-3)GlcNAc
  glycan array binding signal (z-score): -0.236
Gal(a1-3)Gal
  glycan array binding signal (z-score): 0.597
[9]
  glycan array binding signal (z-score): 5.7
[10]
  glycan array binding signal (z-score): 3.4
[11]
  glycan array binding signal (z-score): 0.283
[12]
  glycan array binding signal (z-score): 9.69
Gal(a1-4)Gal(b1-4)GlcNAc
  glycan array binding signal (z-score): 1.82
[13]
  glycan array binding signal (z-score): 3.15
Gal(a1-4)GlcNAc
  glycan array binding signal (z-score): 4.53
Gal(b1-3)GlcNAc(b1-2)Man
  glycan array binding signal (z-score): -0.124
[14]
  glycan array binding signal (z-score): -0.194
[15]
  glycan array binding signal (z-score): -0.226
[16]
  glycan array binding signal (z-score): -0.203
[17]
  glycan array binding signal (z-score): -0.102
[18]
  glycan array binding signal (z-score): -0.312
Gal(b1-4)GlcNAc6P
  glycan array binding signal (z-score): -0.178
GalNAc(a1-3)Gal
  glycan array binding signal (z-score): 6.1
GalNAc(a1-3)GalNAc
  glycan array binding signal (z-score): 2.08
[19]
  glycan array binding signal (z-score): 1.85
[20]
  glycan array binding signal (z-score): -0.191
GalNAc(b1-3)GalNAc
  glycan array binding signal (z-score): -0.272
[21]
  glycan array binding signal (z-score): -0.143
[22]
  glycan array binding signal (z-score): -0.199
[23]
  glycan array binding signal (z-score): -0.121
[24]
  glycan array binding signal (z-score): 0.036
[25]
  glycan array binding signal (z-score): -0.255
GlcNAc(b1-3)Man
  glycan array binding signal (z-score): -0.193
Kdn(a2-3)Gal(b1-3)GalNAc
  glycan array binding signal (z-score): -0.069
[26]
  glycan array binding signal (z-score): -0.033
[27]
  glycan array binding signal (z-score): -0.302
[28]
  glycan array binding signal (z-score): -0.305
[29]
  glycan array binding signal (z-score): -0.152
[30]
  glycan array binding signal (z-score): -0.283
[31]
  glycan array binding signal (z-score): -0.197
[32]
  glycan array binding signal (z-score): -0.261
[33]
  glycan array binding signal (z-score): 2.34
[34]
  glycan array binding signal (z-score): -0.227
[35]
  glycan array binding signal (z-score): 0.106
[36]
  glycan array binding signal (z-score): -0.048
[37]
  glycan array binding signal (z-score): -0.128
[38]
  glycan array binding signal (z-score): -0.271
[39]
  glycan array binding signal (z-score): -0.164
[40]
  glycan array binding signal (z-score): -0.153
[41]
  glycan array binding signal (z-score): -0.099
